{"source": "PubChem BioAssay (NCATS)", "note": "Unmarked numbers belong to inactive results. Inconclusive results are not listed. Activity calls are given as the source filed them. The call rests on the fitted dose curve; in most records, active means well fitted curve in the direction sought with a large enough effect; inconclusive means small, poorly fitted or top-dose-only effect, or another doubt; inactive means no such curve, though single readings can be large; an effect the other way counts as inactive or inconclusive. Bridge positions count the residues as written; N and C are the ends. Square brackets hold non-standard residues; d marks the D form. Side chains are listed from the residue outwards. Peptide text beside a SMILES is read from it. * marks the point of attachment. Phg(4-OMe) = COc1ccc([C@H](N)C(=O)O)cc1; d(aIle) = CC[C@H](C)[C@@H](N)C(=O)O; d(aThr) = C[C@@H](O)[C@@H](N)C(=O)O; NMeF = CN[C@@H](Cc1ccccc1)C(=O)O; Isobutyryl = CC(C)C(=O)*"}
{"experiment": "qHTS for ATAD5 Agonist screened against the NCATS CANVASS Library (AID 1347367);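 further: luciferase reporter driven by ATAD5 which rises upon DNA damage; 0% is about no effect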", "conditions": "HEK293T ATAD5-luciferase reporter, luminescence, 16 h; series mostly up to 46.1 µM; activation: at the top concentration", "how_it_was_run": "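Step one plated reporter cells and let them acclimate 5hr. Step two pinned compounds with MMS as positive and 0.46% DMSO as negative control. After 16hr incubation, fluorescence viability then luminescence were read.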", "units": {"activation": "%"}}
{"compound": "COc1cc(/C=C/C(=O)OC[C@@H](Cc2ccc(O)c(OC)c2)[C@@H](COC(=O)/C=C/c2ccc(O)c(OC)c2)Cc2ccc(O)c(OC)c2)ccc1O", "activation": -7.49}
{"compound": "C[C@]12CCC[C@](C)(C(=O)O)[C@@H]1CC[C@@]1(C)c3cocc3CC[C@H]21", "activation": 1.79}
{"compound": "COc1c(O)cc2c(c1O)C(=O)c1c(coc1C)C2=O", "activation": -0.592}
{"compound": "CO[C@H]1[C@@H](OC(=O)/C(C)=C\\[C@@H]2O[C@@H]2[C@H]2O[C@H]2C)[C@H](O)[C@H](OCC23C[C@@H]4[C@H](C)CC[C@H]4C4(C=O)CC2C=C(C(C)C)C34C(=O)O)O[C@@H]1C", "note": "(stereo partly drawn)", "activation": 0.925}
{"compound": "CC[C@H]1[C@H](C)[C@H](c2cc(OC)c(OC)cc2OC)[C@@H](C)[C@H](c2cc(OC)c(OC)cc2OC)[C@@]12C=C(OC)C(=O)C=C2OC", "activation": 10.7}
{"experiment": "G06 Cancer Cell Toxicity qHTS against the NCATS CANVASS Library (AID 1347368); further: nearly all actives have a fitted effect of over 60% in size; further: potency means the concentration at half of the fitted maximal effect; on activity change, negative = cytotoxic: on the % scale 0 is the no-effect control and ±100 the full control effect", "conditions": "G06 dog glioma cells, viability ATP luminescence, 72 h; series mostly up to 46.1 µM; activity change, negative = cytotoxic: at the top concentration; outcome: at the top concentration", "how_it_was_run": "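Cytotoxicity toward canine glioma G06 cells is scored from cellular ATP via luminescence after 72 hr compound exposure at 500 cells/well.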", "units": {"activity change, negative = cytotoxic": "%"}}
{"compound": "O=C1CC2OCC=C3CN4C5CC3C2[C@@H]2N1c1ccccc1[C@]52C[C@@H]4C1=C[C@H]2C3CC4N(CC[C@@]45c4ccccc4N(C1=O)[C@@H]25)C/C3=C/CO", "note": "(stereo partly drawn)", "Potency": "23.5 µM (active)"}
{"compound": "CCC(=O)CCCCC[C@@H]1NC(=O)[C@H]2CCCCN2C(=O)[C@H](C(C)C)NC(=O)[C@H](Cc2cn(OC)c3ccccc23)NC1=O", "Potency": "4.69 µM (active)"}
{"compound": "C/C(=C\\[C@H](C)C(=O)CCCC1CC(=O)NC(=O)C1)[C@@H]1OC(=O)/C=C/CC/C=C/[C@H](O)[C@@H](O)[C@@H]1C", "Potency": "0.372 µM (active)"}
{"compound": "C/C=C(/C)c1c(Cl)c(O)c(C)c2c1Oc1c(Cl)c(O)c(Cl)c(C)c1C(=O)O2", "activity change, negative = cytotoxic": -14.1}
{"compound": "C=CC(CCCCC)C1C(=O)NC(=O)C1C(=O)C1C(/C=C/C)C=CC2CC(C(=O)O)CC(C)C21", "note": "(stereo not drawn)", "activity change, negative = cytotoxic": -12.2}
{"compound": "COc1ccc([C@@H]2CC(=O)c3c(cc(O)c(C/C=C(\\C)CCC=C(C)C)c3O)O2)cc1", "outcome": "inactive [at 9.19 µM]"}
{"compound": "CC[C@H](C)[C@H]1NC(=O)[C@@H](NC(=O)C(C)C)[C@@H](C)OC(=O)[C@H](COC(=O)CNC(C)=O)NC(=O)[C@@H]([C@@H](C)O)NC(=O)[C@H](Cc2ccccc2)N(C)C(=O)[C@H](c2ccc(OC)cc2)NC1=O", "note": "(Isobutyryl-T[d(aIle)][Phg(4-OMe)][NMeF][d(aThr)]S([Gly-Ac]); ester 1-C)", "activity change, negative = cytotoxic": -13.7}
{"compound": "C[n+]1cc2cc(C(N)=O)[nH]c3c(=N)c(Cl)c(N)c1c23", "Potency": "5.26 µM (active)"}
{"compound": "CC(=O)Oc1cc2c(c(OC(C)=O)c1C1CCc3cc(Cl)c(Cl)n31)C(=O)n1c-2cc(Cl)c1Cl", "note": "(stereo not drawn)", "Potency": "14.8 µM (active)"}
{"compound": "COc1ccc2[nH]c3c(c2c1)CCN1C[C@H]2C[C@@H](OC(=O)c4cc(OC)c(OC)c(OC)c4)[C@H](OC)[C@@H](OC)[C@H]2C[C@H]31", "Potency": "1.48 µM (active)"}
{"compound": "O[C@H]1c2ccccc2-c2c3c(cc4c2[C@@H]1NCC4)OCO3", "Potency": "16.6 µM (active)"}
{"compound": "CC(C)=CC[C@H]1C[C@@]2(CC=C(C)C)C(=O)[C@](CC=C(C)C)(C(=O)C(C(=O)c3ccccc3)=C2O)C1(C)C", "Potency": "20.9 µM (active)"}
{"compound": "CC(=O)O[C@H]1c2ccccc2-c2c3c(cc4c2[C@@H]1N(C(C)=O)CC4)OCO3", "activity change, negative = cytotoxic": -11}
{"compound": "C=C1CC[C@@H](Br)C(C)(C)[C@]12CC=C(C)C(=O)C2", "activity change, negative = cytotoxic": -4.58}
{"compound": "C/C(=C\\[C@H](C)C(=O)/C=C/CC1CC(=O)NC(=O)C1)[C@@H]1OC(=O)/C=C/CC/C=C/C[C@@H](O)[C@@H]1C", "Potency": "1.05 µM (active)"}
{"compound": "CC(C)[C@]12CC[C@@]3(C)[C@H](C)CC[C@H](O)[C@@]3(CC1)c1cc3c(cc12)[nH]c1ccccc13", "outcome": "inactive"}
{"compound": "C/C=C1/CN2C3CC1C1C=CC(=O)N4c5ccccc5[C@@]3(C[C@@H]2C2=C[C@H]3C5CC6N(CC[C@@]67c6ccccc6N(C2=O)[C@@H]37)C/C5=C/C)[C@H]14", "note": "(stereo partly drawn)", "Potency": "7.43 µM (active)"}
{"compound": "CC(C)=CCC[C@]12c3cc4c(cc3CC[C@@]1(C)[C@H](C)CC[C@@H]2O)[nH]c1ccccc14", "activity change, negative = cytotoxic": -19.6}
{"compound": "COc1cc(O)c(C(=O)[C@@H]2[C@H](CC=C(C)C)C(C)=CC[C@H]2c2ccccc2)c(O)c1", "activity change, negative = cytotoxic": -25}
{"compound": "C=C(C)CC[C@H](Cc1c(O)cc(O)c2c1O[C@H](c1ccc(O)cc1)CC2=O)C(=C)C", "activity change, negative = cytotoxic": -29.2}
{"compound": "COc1cc(/C=C/C(=O)OC[C@@H](Cc2ccc(O)c(OC)c2)[C@@H](COC(=O)/C=C/c2ccc(O)c(OC)c2)Cc2ccc(O)c(OC)c2)ccc1O", "Potency": "14.8 µM (active)"}
{"compound": "C=CC(CCCCC)C1C(=O)NC(=O)C1C(=O)C1C2C(C)CC(C(=O)O)CC2CC1(O)C(=O)/C=C/C", "note": "(stereo not drawn)", "outcome": "inactive"}
{"compound": "C[C@]12CCC[C@](C)(C(=O)O)[C@@H]1CC[C@@]1(C)c3cocc3CC[C@H]21", "activity change, negative = cytotoxic": 0.388}
{"compound": "CC(C)C[C@@H]1c2c(O)c(C=O)c(O)c(C=O)c2O[C@]2(C)C=C[C@@H](C(C)C)C[C@H]12", "activity change, negative = cytotoxic": -14.9}
{"compound": "COc1cc2c(c(O)c1O)C(=O)c1c(coc1C)C2=O", "Potency": "11.8 µM (active)"}
{"compound": "CO[C@H]1[C@@H](OC(=O)/C(C)=C\\[C@@H]2O[C@@H]2[C@H]2O[C@H]2C)[C@H](O)[C@H](OCC23C[C@@H]4[C@H](C)CC[C@H]4C4(C=O)CC2C=C(C(C)C)C34C(=O)O)O[C@@H]1C", "note": "(stereo partly drawn)", "activity change, negative = cytotoxic": -6.39}
{"compound": "C/C=C/C1C=CC2CC(C)CC(C)C2C1C(=O)CC(=O)NC(CO)C/C=C/CCCCC", "note": "(stereo not drawn)", "Potency": "1.32 µM (active)"}
{"compound": "CC[C@H]1[C@H](C)[C@H](c2cc(OC)c(OC)cc2OC)[C@@H](C)[C@H](c2cc(OC)c(OC)cc2OC)[C@@]12C=C(OC)C(=O)C=C2OC", "Potency": "23.5 µM (active)"}
